Compound activity deposited in PubChem BioAssay by National Center for Advancing Translational Sciences (NCATS).
This is a sample that favours compounds with a hit; in the whole collection about 2.4% have one here.
D2 antagonist: D2 dopamine receptor (human) antagonism; AID 485344; P14416; HEK293 TREx D2 cells, calcium flux, dopamine EC80; 2% of 340,000 active; inhibition, % at 10 µM; in the data active = inhibition above about 30%; inactive = below that, where a call was filed; also: 0% is about no effect
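Overnight-induced (tetracycline, 30 C) HEK293 T-REx cells carrying force-coupled D2 receive a no-wash calcium dye, then compound, then EC80 dopamine at 180 s; signals are read kinetically throughout.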
D2 ag-1: activates the human D2 dopamine receptor; P14416; HEK293 T-REx D2 cells, calcium flux agonist mode; activation, % at 2 µM; 0.53% of 340,000 active; AID 485358;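 active = activation over 3 SD above normal in the single-dose calcium agonist read, cut at about 30% in these data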; also: 0% is about no effect
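Tetracycline-induced HEK293 Trex cells with D2 receptor force-coupled to calcium signaling, plated overnight at 30 C and loaded with no-wash calcium dye. Calcium flux read kinetically for 180 s after compound addition; responses flag agonists.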
D2 PAM-1: positive allosteric modulators of human D2 dopamine receptor; P14416; HEK293 T-REx D2, calcium flux, EC20 dopamine potentiation; potentiation, % at 10 µM; 0.34% of 340,000 active; AID 485347;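 active = potentiation over 3 SD above the plate norm, cut at about 30% in these data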; also: 0% is about no effect
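Potentiation of an EC20 dopamine calcium response measured kinetically over 180 s, after a preceding 180 s compound-only read flagging agonists. Cells: inducible Hek293 Trex D2 line, 4000/well, cultured overnight at 30 C before dye loading.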
D2 PAM-2: potentiates the human D2 dopamine receptor allosterically | 0.23% of 360,000 active | P14416 | DiscoveRx D2 beta-arrestin cells, luminescence, 90 min; 100% = 57 uM dopamine signal | potentiation, % (test concentration not listed) | AID 624464; in the data active = potentiation above about 50%; inconclusive = mostly about 30% to 49%
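PathHunter beta-arrestin assay in DiscoveRx D2 cells. Compounds were added with an EC20 of dopamine (50 nM final) for 90 min at 37 deg C. Luminescence was read 1 h after detection reagent, with 57 uM dopamine as the EC100 control.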
D2 ag-2: activates the human D2 dopamine receptor; DiscoveRx PathHunter D2 beta-arrestin, luminescence, 90 min; 100% = 57 uM dopamine signal; activation, % (test concentration not listed); 0.084% of 360,000 active; in the data active = activation above about 40%; inconclusive = between about 15% and that limit
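Agonist mode: compounds alone added to overnight-plated D2 PathHunter cells for 90 min at 37 C, with 57 uM final dopamine (EC100) defining full response. Beta-arrestin recruitment detected by chemiluminescent reagent, read after 1 h at ambient temperature.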
D3 arrestin ag: activates human D3 dopamine receptor beta-arrestin recruitment; shares compounds with D2 ag-1; DiscoveRx D3 beta-arrestin cells, luminescence, 90 min; Potency, µM (series often up to 76.9 µM), for inactives: at the top dose activation, most hits filed as activators; 4% of 2,300 active; AID 720506;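 also: potency is read from the fitted curve at half-maximal effect; 100% = dopamine control response; nearly all actives have a fitted effect of over 70% in size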
Target sequence (P35462 whole entry, looked up): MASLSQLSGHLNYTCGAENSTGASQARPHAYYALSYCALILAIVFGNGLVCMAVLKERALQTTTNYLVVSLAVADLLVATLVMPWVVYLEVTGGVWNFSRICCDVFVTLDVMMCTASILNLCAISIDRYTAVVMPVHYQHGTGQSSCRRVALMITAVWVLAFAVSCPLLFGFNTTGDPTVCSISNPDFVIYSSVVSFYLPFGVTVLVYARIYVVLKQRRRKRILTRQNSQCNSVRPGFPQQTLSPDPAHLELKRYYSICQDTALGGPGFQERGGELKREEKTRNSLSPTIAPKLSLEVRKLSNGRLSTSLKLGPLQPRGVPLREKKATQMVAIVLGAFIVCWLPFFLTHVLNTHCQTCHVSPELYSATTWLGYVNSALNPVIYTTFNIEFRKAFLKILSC
D2 ag-3: counter-screen for D3 agonists: human D2 dopamine receptor agonism; shares compounds with D2 ag-1; DiscoveRx PathHunter D2 beta-arrestin, luminescence, 90 min; response scale: percent relative to full dopamine signal; Potency, µM (doses to about 76.9 µM), for the others: top-dose activation, actives largely listed as activators; 5.9% of 2,300 active; also: potency is read from the fitted curve at half-maximal effect; % of control where 0% means no effect; nearly all actives have a fitted effect of over 70% in size
* = called active by the depositor; ? = inconclusive; · = not tested or not shown. Unless noted, calls follow the shape of the dose curve; as a rule, active = well fitted activation curve with a large enough effect; inconclusive = small, poorly fitted or top-dose-only effect; inactive = flat fitted curve, though single readings scatter.

SMILES | D2 antagonist | D2 ag-1 | D2 PAM-1 | D2 PAM-2 | D2 ag-2 | D3 arrestin ag | D2 ag-3
Cc1[nH]c2ccccc2c1C(=O)C(=O)NCc1nnnn1-c1ccc(F)cc1 | · | · | · | -24 | -1 | · | ·
COc1ccc(Cl)cc1NC(=O)c1ncn(-c2ccccc2)n1 | · | 0 | -15 | · | · | · | ·
COc1ccccc1N1CCN(Cc2ccsc2)CC1 | 104* | 56* | -31 | -8 | 3 | -7% | 2%
COc1ccc(C)cc1NS(=O)(=O)c1ccccc1 | · | · | · | -9 | -5 | · | ·
Nc1nonc1-n1nnc(C(=O)N/N=C/c2cccs2)c1-c1ccc2c(c1)OCO2 | 7 | 20 | 18 | 10 | -2 | -6% | 0%
Cc1ccc(C(=O)/C=C/Nc2ccc(S(=O)(=O)Nc3cc(C)nc(C)n3)cc2)cc1 | 17 | -1 | -19 | 6 | -1 | -4% | 2%
CCOc1cc(-c2c(C)c(CC)nc(N)c2C#N)ccc1O | 5 | 24 | -11 | 4 | ? | 3% | ?
CCOC(=O)N1CCN(CCCc2ccccc2)CC1 | 34* | 2 | 3 | -7 | 12 | 9% | 19%
COc1cc(C(=S)N2CCOCC2)cc(OC)c1OC(=O)c1ccc(C)cc1 | 27 | 0 | 5 | -2 | -6 | 1% | 2%
COc1ccc2nc(SCc3cccnc3)c(C#N)cc2c1 | 2 | 0 | -1 | 6 | -2 | · | ·
O=C(O)COc1ccccc1-c1nc(-c2ccccc2)c(-c2ccccc2)[nH]1 | -2 | 0 | 9 | 7 | 8 | · | ·
COc1ccc(NC(=O)COc2coc(CN3CCN(c4ccccc4)CC3)cc2=O)cc1 | 27 | 50* | -18 | 0 | -2 | 11% | 28%
Cc1cc(=O)oc(C)c1C(=O)N1CCN(Cc2ccc3c(c2)OCO3)CC1 | 16 | 0 | 7 | -10 | 4 | 2% | 16%
COc1ccc(/C=N/NC(=O)CCN2CCN(c3ccccc3)CC2)c(OC)c1OC | 84* | 80* | -24 | -10 | ? | 11% | ?
Cc1ccc(-c2c(C(=O)N/N=C/c3ccoc3)nnn2-c2nonc2N)cc1 | 10 | 1 | 11 | -2 | -2 | -9% | -4%
Cc1cccc(C(C)C)c1NC(=O)COC(=O)CN1C(=O)C2CC=CCC2C1=O (stereo unspecified) | -3 | 1 | 5 | -11 | -4 | · | ·
CCc1ccc(NC(=O)c2ccc3ncsc3c2)cc1 | -7 | 0 | -12 | · | · | · | ·
Clc1ccc(OCCCCCN2CCCC2)c(Br)c1 | -7 | 3 | -44 | -25 | 1 | · | ·
CN(Cc1ccccc1)C(=O)c1ccc(NC(=O)Cc2cccc(NC(=O)C3CCN(C(=O)C4CCC4)CC3)c2)cc1 | -6 | 1 | 9 | -7 | 2 | -1% | -2%
COc1ccc(CC(C)N2CCN(Cc3ccccc3)CC2)c(OC)c1 (stereo unspecified) | 83* | 59* | -21 | -11 | 5 | -5% | 10%
O=C(CN1CCCC1)Nc1ccc(Br)cc1 | -22 | 1 | 7 | -3 | -2 | · | ·
CCOC(=O)c1c(S(=O)(=O)N2CCC(C(=O)Nc3cccc(C)n3)CC2)c(C)n(C)c1C | · | 1 | 8 | · | · | · | ·
Cc1cccc(C)c1N1CCN(CCn2c(=S)[nH]c3ccccc3c2=O)CC1 | 71* | 30 | -20 | -3 | -4 | -2% | 8%
Cc1ccc(S(=O)(=O)N(C)C)cc1NC(=O)C1CCN(C(=O)Nc2ccccc2)CC1 | 73* | 1 | -29 | -30 | 0 | -2% | -4%
CCc1ccc(NC(=O)c2sc3ncnc(N(C)C4CCCCC4)c3c2C)cc1 | · | 1 | 7 | · | · | · | ·
SMILES | D2 antagonist | D2 ag-1 | D2 PAM-1 | D2 PAM-2 | D2 ag-2 | D3 arrestin ag | D2 ag-3
COc1cc(/C=N/NC(=O)CCN2CCN(c3ccccc3)CC2)cc(OC)c1OC | 30 | 19 | -10 | -17 | 1 | -4% | 6%
N#Cc1c(NCCN)nc(NCc2ccccc2)c2c1CCN(Cc1ccccc1)C2 | · | · | · | 2 | -1 | · | ·
COc1ccc(N2CCN(CCCNS(=O)(=O)c3ccc4c(c3)oc(=O)n4C)CC2)cc1 | 30 | 19 | -18 | -11 | 2 | 9% | 14%
Cc1ccc2occ(CN3CCN(c4ccccc4)CC3)c(=O)c2c1 | 67* | 13 | · | -2 | 13 | -5% | 25%
COc1ccc(/C=C/C(=O)NCC(=O)N/N=C/c2cc(Br)ccc2OCc2ccccc2)cc1 | -13 | 0 | -11 | -11 | 1 | · | ·
OCCN(CCO)Cc1csc2ccccc12 | -3 | 35* | -4 | -16 | -5 | -8% | -3%
CC(O)CNCCCOc1ccc(Cl)cc1C(C)(C)C (stereo unspecified) | -18 | 1 | -14 | -13 | 1 | · | ·
O=C(COC(=O)/C=C/c1cccc(F)c1)Nc1ccccc1 | 2 | 0 | 4 | -5 | 1 | · | ·
CCOC(=O)[C@H]1[C@H]2COc3ccc(Br)cc3[C@@H]2N2C(=O)CN(Cc3ccco3)C(=O)[C@@]12C | -7 | 1 | 12 | 2 | 2 | -4% | -3%
COc1ccc(S(=O)(=O)N(CC(=O)Nc2ccccc2Br)Cc2ccccc2)cc1 | · | 2 | 2 | · | · | · | ·
O=C(CS(=O)(=O)Cc1ccccc1)c1ccccc1 | · | · | · | -2 | -8 | · | ·
CC1C2CC(C/C2=N/NC(=O)c2cccs2)C1(C)C (stereo unspecified) | -1 | -1 | -9 | -2 | -1 | · | ·
CN(Cc1ccon1)C(=O)C1CCN(C2CCN(CCCc3ccccc3)CC2)CC1 | 20 | 49* | -11 | -13 | 0 | -4% | 24%
CCN(C(=O)CSc1ncccn1)c1c(N)n(Cc2ccccc2)c(=O)[nH]c1=O | 7 | 0 | -3 | -3 | -3 | -7% | -4%
COc1ccc(C)cc1NC(=O)C1CCN(S(=O)(=O)c2ccc3[nH]c4c(c3c2)CCCCC4)CC1 | · | 0 | 0 | · | · | · | ·
COC(=O)Nc1cc([N+](=O)[O-])ccc1OC | -6 | 2 | 10 | -6 | -1 | · | ·
CCC(Sc1nccn1C)C(=O)Nc1ccc(Cl)cn1 (stereo unspecified) | 4 | 0 | -23 | -13 | -1 | · | ·
OC(CSc1ccc(F)cc1)CN1CCN(c2ccccc2)CC1 (stereo unspecified) | 76* | 80* | -24 | -17 | ? | -3% | 20%
CCOC(=O)C1CCN(Cc2ccc(F)c(F)c2)CC1 | 6 | 7 | -9 | -15 | 0 | · | ·
